From PubChem BioAssay AID1117359 (Southern Research Institute, 2015)
The whole screen tested about 1,500 compounds, of which about 460 (31%) were called active. A selection follows. Potency and affinity values are given separately. Values without a mark were called inactive.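 How the source made its calls: active means viability at or below 80% at any tested concentration, marking the compound as toxic; inactive means the rest.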

assay: THP-1 cell cytotoxicity, dose response, cytotoxicity control for Vif-APOBEC3G degradation inhibitor project, THP-1 cells (AID 1117359); settings: THP-1 viability, CellTiter-Glo luminescence, 72 h; series mostly up to 40 µM; viability: at the top concentration

In order of falling “viability” value:
1. COC(=O)C1=C(O)/C(=C/c2cccc(OC)c2O)N=C1C  119%
2. O=[N+]([O-])c1ccc(Cl)c(S(=O)(=O)Nc2cccc(S(=O)(=O)NC3=NCCC3)c2)c1  116%
3. CCCc1cc(=O)[nH]c(SCC(=O)c2c(C)[nH]c3ccccc23)n1  116%
4. COc1ccccc1N1C(=O)CC(Nc2ccc(N3CCOCC3)cc2)C1=O (stereo not given)  113%
5. O=S(=O)(O)c1cc(Cl)cc(N=Nc2ccc(O)cc2O)c1O  112%
6. O=S(=O)(O)c1cccc2c(N=Nc3ccc(O)c4ncccc34)cccc12  112%
7. O=C1CC(Nc2ccc(N3CCOCC3)cc2)C(=O)N1Cc1ccccc1 (stereo not given)  111%
8. S=c1[nH]nc(C2CC2)n1Cc1ccco1  110%
9. Cc1ccccc1NC(=O)Cc1nc(COC(=O)Cc2ccccc2F)cs1  110%
10. COc1ccc(NC(=O)CCCSc2ccccc2)cc1  110%
11. N/C(=N\OC(=O)COc1ccc([N+](=O)[O-])cc1)c1cccnc1  109%
12. COc1ccc(C(=O)NC2CC3CCCC(C2)N3CC(C)C)cc1 (stereo not given)  108%
13. CC1CCC/C(=C\Nc2ccc(C(=O)O)c(O)c2)C1=O (stereo not given)  107%
14. C/C(=N\NC(=O)c1cnccn1)c1ccc([N+](=O)[O-])cc1  107%
15. COc1cc(-n2cnnn2)ccc1S(=O)(=O)N1CCOCC1  106%
16. CC(C)(C)NC(=O)/C(=C/c1ccco1)c1ccccc1  106%
17. Cc1cc(/C=C2\SC(=S)NC2=O)c(C)n1-c1ccccc1  106%
18. COc1cccc(CNCC(=O)Nc2ccc(N3CCOCC3)cc2)c1  105%
19. O=C(NN(C(=O)c1ccccc1)c1ccccc1)c1ccccc1  105%
20. O=C(O)/C=C/c1ccc(S(=O)(=O)N2CCN(CCN3C(=O)C4C5C=CC(C5)C4C3=O)CC2)cc1 (stereo not given)  105%
21. O=[N+]([O-])c1cc2ccccc2c(O)c1O  105%
22. COc1ccc(NC2=NC(C)(CO)CS2)cc1 (stereo not given)  105%
23. CCCCc1nc2sc3c(=O)[nH]cnc3c2c2c1CCCC2  105%
24. CN(Cc1ccccc1)C(=O)C1CCCN1S(=O)(=O)c1ccc2c(c1)n(C)c(=O)c(=O)n2C (stereo not given)  104%
25. Cc1ccc(C(=O)O)cc1-c1ccc(/C=C2/NC(=O)N(c3ccccc3)C2=O)o1  104%
26. CC(=C/C(=O)O)/C=C/c1ccc(Cl)o1  104%
27. Cc1cc(SCC2=NNC(=O)C2)c(Cl)cc1Cl  104%
28. O=C(CSc1nccc(=O)[nH]1)Nc1ccc2c(c1)OCCO2  103%
29. O=[N+]([O-])c1ccc(-c2c[nH]c(=S)[nH]2)cc1  103%
30. O=C(CN1C(=O)NC(c2ccc(F)cc2)C1=O)Nc1ccc2c(c1)OCCO2 (stereo not given)  103%
31. CC(C)(C)c1ccc(NC(=S)NCc2cccnc2)cc1  103%
32. CC(=O)c1ccc(N2C(=NC(=O)C3CCCO3)SC3CS(=O)(=O)CC32)cc1 (stereo not given)  102%
33. Cc1c(C)n(C(=O)CSc2nc3ccccc3[nH]2)c2ccccc12  102%
34. Nc1ccccc1NC1=CC(=O)CC(c2ccco2)C1 (stereo not given)  102%
35. Cc1nc2ccccc2n2c(O)c(CC(=O)O)cc12  102%
36. C=C(C)C(=O)Nc1cccc(C2=NOC3(C2)C[C@@H](C(N)=O)N(C(=O)/C=C/CC)C3)c1 (stereo not given in full)  101%
37. O=C(/C=C/c1ccco1)c1cccnc1  101%
38. O=C(Nn1cnnc1)c1cc(-c2cccc(Br)c2)nc2ccccc12  101%
39. O=C(CSc1nnc(Cc2ccc(Cl)cc2)o1)Nc1ccccc1  101%
40. COc1ccc(-c2cc(-c3ccco3)[nH]c(=O)c2C#N)cc1  101%
41. CCOC(=O)/C(=C\c1ccccc1)NC(=O)c1ccccc1  101%
42. NS(=O)(=O)c1ccc(CCNC2CC(=O)N(Cc3ccccc3)C2=O)cc1 (stereo not given)  101%
43. CC(C)Cn1c(SCC(=O)Nc2cccnc2Cl)nnc1-c1ccco1  99.8%
44. Cc1cccc(NC(=O)CSc2nnc(CCC(=O)Nc3ccc(C)c(Cl)c3)n2C)c1  99.7%
45. CN(CC(=O)Nc1ccccc1Cl)C(=O)Cn1cc(C(F)(F)F)cc(Cl)c1=O  98.7%
46. CCOc1cc(C(C(=O)NCC2CCCO2)N(C(=O)Cn2nnc3ccccc32)c2cccc(OC)c2)ccc1O (stereo not given)  98.6%
47. Cc1ccc(C2C(C#N)=C(N)Oc3c2oc(CO)cc3=O)o1 (stereo not given)  98.5%
48. Cc1ccc(C(=O)C2=C(O)C(=O)N(c3ncccn3)C2c2ccc(F)cc2)o1 (stereo not given)  98.4%
49. O=C(Cn1c(=O)oc2ccccc21)N1CCN(S(=O)(=O)c2ccccc2)CC1  98.3%
50. O=C1NCC(O)=C1C=NC12CC3CC(CC(C3)C1)C2  97.2%
51. C[C@@H]1NC(=O)[C@H](CCC(N)=O)NC(=O)c2cc([N+](=O)[O-])cc(I)c2NCCC[C@@H](C(N)=O)NC1=O  97%
52. COc1ccc(C2CC(=O)Oc3cc(OC)ccc32)cc1 (stereo not given)  97%
53. CN(Cc1cn(C)nc1-c1cccc(Cl)c1)Cc1nccn1C  97%
54. Cc1nn(Cc2ccccc2)c(C)c1/C=N/NC(=O)c1ccccc1O  96.5%
55. COc1ccc2cc(C3C(C#N)=C(N)OC(C)=C3C(C)=O)c(Cl)nc2c1 (stereo not given)  96.4%
56. COc1ccccc1C(=O)Nc1ccc(-c2nnc(SCC(=O)O)n2C)cc1  96.2%
57. CCOc1ccc(/C=C2\NC(=S)NC2=O)cc1  96.2%
58. CCNC(=O)COC(=O)c1cc(-c2ccco2)nc2ccccc12  96.2%
59. COc1ccc(NS(=O)(=O)c2cccc(C(=O)NNC(=O)c3cccn3C)c2)cc1  96.1%
60. COc1ccc(NC(=O)C2CCCNC2)cc1OCC(C)C (stereo not given)  96%
61. COCCn1c(SCC(=O)Nc2cc(C)on2)nc2cc(Cl)ccc2c1=O  95.7%
62. [O-]/[N+](=C\C=C\c1ccccc1)c1ccccc1  95.6%
63. CN1CCN(/C=C(\C#N)S(=O)(=O)c2ccc(Cl)cc2)CC1  95.5%
64. COC(=O)Cc1ccc(NC(=S)NNC(=O)C2CC2)cc1  94.8%
65. Cc1[nH]c(=O)nc(NN=Cc2ccc(Cl)cc2)c1C(=O)Nc1ccc(Cl)cc1  94.2%
66. O=c1[nH][nH]c(=O)c2nc(Nc3ccccc3)ncc12  93.8%
67. CCN(CC)C(=O)CN1C(=O)C2(NC(=O)c3ccccc3N2)c2ccccc21 (stereo not given)  93.6%
68. O=C(CC1C(=O)NCCN1Cc1ccc(F)cc1)NCCN1CCCc2ccccc21 (stereo not given)  93.5%
69. COc1ccc(S(=O)(=O)NNC(=O)c2sccc2-n2cccc2)cc1  93.2%
70. CCN(CC)c1ccc(C=Nc2ccc(N(C)C)cc2)c(O)c1  92.7%
71. CC(=O)NC1=NC(=O)/C(=C/c2cc(C)n(-c3cccc(C(=O)O)c3)c2C)S1  92.4%
72. CCC1=NN2C(=N)/C(=C\c3cccn3-c3cccc(Cl)c3)C(=O)N=C2S1  92.3%
73. COc1cc(/C=C2/C(=O)N(c3ccc(Br)cc3)N=C2C)cc(OC)c1OC  92.3%
74. N=C1C=CC=C2C1=NC1(CCCCC1)N2O  91.8%
75. O=S(=O)(c1ccc(OCC(O)CN2CCC(Cc3ccccc3)CC2)cc1)N1CCOCC1 (stereo not given)  91.8%
76. CCCCS(=O)(=O)N1CCCC(C(=O)N2CCOCC2)C1 (stereo not given)  91.6%
77. COc1ccc(C(=O)CSc2nnc3n2CCCN3C(=O)Nc2ccccc2)cc1  91%
78. CC(C)CN(C(=O)CN1CCN(c2ccc(O)cc2)CC1)c1c(N)n(CC(C)C)c(=O)[nH]c1=O  90.8%
79. CC(CNc1ccccc1O)C(=O)O (stereo not given)  90.3%
80. COc1ccc(CN2CCSCC2)cc1C  90.2%
81. Cn1cc(CN2CCN(CCO)CC2)c(-c2ccc(Oc3ccccc3)cc2)n1  89.5%
82. Oc1ccc(/C=N/N2CCCCC2)c(O)c1  89.5%
83. O=C1CCC/C(=N\NC(=O)c2ccc(COc3cccc4cccnc34)cc2)C1  89.2%
84. CCc1cc2c(=O)n(-c3ccc(C)cc3)cnc2s1  89.1%
85. O=C1N=C(N2CCOCC2)SC1=Cc1ccco1  88.8%
86. O=C1NC(c2cccc(Br)c2)=N/C1=C\c1ccco1  88.8%
87. CN(C)[C@@H]1C(=O)C(C(=O)NCN2CCCC2)=C(O)[C@@]2(O)C(=O)C3=C(O)c4c(O)cccc4[C@@](C)(O)C3CC12 (stereo not given in full)  88.8%
88. COc1ccc(/C(O)=C2/C(=O)C(=O)N(c3ccccn3)C2c2ccc(F)cc2)cc1 (stereo not given)  88.5%
89. Nc1ccc(N2CCN(CCCCN3C(=O)C4CCCN4C3=O)CC2)cc1 (stereo not given)  87.8%
90. O=C(COC(=O)C12CC3CC(CC(Br)(C3)C1)C2)Nc1ccc2[nH]c(=O)[nH]c2c1  87.7%
91. CCc1cccc(NC(=O)CCS(=O)(=O)c2ccc(Br)cc2)c1  87.2%
92. CCC(C)[C@H](NC(=O)Nc1ccccc1F)C(=O)OC (stereo not given in full)  87%
93. Cc1ccc(NC(=O)CSc2nnc([C@H](C)NC(=O)OC(C)(C)C)o2)c(C)c1  86.8%
94. COC(=O)C1C(O)=C(C=Nc2ccc(N)cc2)C(=O)CC1(C)C (stereo not given)  86.8%
95. C=CCc1cc(Cl)ccc1OC(=O)Nc1cccc(Cl)c1  86.7%
96. COc1cccc(NC(=O)N2CCN(c3nnnn3-c3ccccc3)CC2)c1  86.7%
97. O=C1CC(c2ccco2)CC(O)=C1C=Nc1cc(Cl)ccc1Cl (stereo not given)  86.1%
98. Cc1cc(O)c(C(C)C)cc1N=Cc1ccc([N+](=O)[O-])cc1  86%
99. CC1(C)Cc2nc3sc(C(=O)O)c(N)c3cc2CS1  85.6%
100. CC(C)Cc1nc2oc3c(NCC(C)O)ncnc3c2c2c1CCCC2 (stereo not given)  85.5%
101. O=c1cc2oc3cc(O)c(O)cc3c(-c3ccccc3O)c-2cc1O  84.8%
102. CN(C)c1ccc(/C=C/C#N)cc1  84.6%
103. Cc1nc2ccc(NS(=O)(=O)c3ccc(F)cc3F)cc2s1  83.6%
104. Cc1cc(/C=C2\SC(=S)NC2=O)c(C)n1C  83.5%
105. Nc1cc(C(=O)O)ccc1N1CCCCC1  83.3%
106. O=c1oc2c(O)c(O)cc3c(=O)oc4c(O)c(O)cc1c4c23  81.6%
107. CN1OC[C@@H]2CN(C(=O)C(C)(C)C)[C@H](c3cccc(Oc4ccccc4)c3)C[C@@H]21  81.6%
108. COc1ccc(NC(=O)CSc2nc3c(cc2C#N)CN(C)CC3)cc1  81.2%
109. O=[N+]([O-])/C(C(Cl)=C(Cl)Cl)=C(/NC1CC1)Sc1ccccc1  80.3%
110. O=C(CSc1nnc(-c2ccco2)c(-c2ccco2)n1)Nc1ccccc1  80.2%
